Common to all, as to experiment: protein-binding microarray (PBM); PBM: ~300 nM protein, 6 mM HEPES pH 7.8, 80 mM KCl, 0.5 mM EDTA, 0.5 mM EGTA, 6% glycerol, 35 ng/ul poly-dIdC, 1% milk, 1 h, room temperature; Ap Aiptasia and Nv Nematostella (sea anemones) / Co Capsaspora / Aq Amphimedon (sponge) / Dm Drosophila / Hu human; RHD is the Rel homology domain; high values mean tight binding
Common to all, as to settings: dsDNA, one strand shown

In one experiment the target is T1, GST-Ap-NF-kB RHD (Exaiptasia pallida (Aiptasia), UniProt A0A913YAJ5 2-422).
T1 sequence: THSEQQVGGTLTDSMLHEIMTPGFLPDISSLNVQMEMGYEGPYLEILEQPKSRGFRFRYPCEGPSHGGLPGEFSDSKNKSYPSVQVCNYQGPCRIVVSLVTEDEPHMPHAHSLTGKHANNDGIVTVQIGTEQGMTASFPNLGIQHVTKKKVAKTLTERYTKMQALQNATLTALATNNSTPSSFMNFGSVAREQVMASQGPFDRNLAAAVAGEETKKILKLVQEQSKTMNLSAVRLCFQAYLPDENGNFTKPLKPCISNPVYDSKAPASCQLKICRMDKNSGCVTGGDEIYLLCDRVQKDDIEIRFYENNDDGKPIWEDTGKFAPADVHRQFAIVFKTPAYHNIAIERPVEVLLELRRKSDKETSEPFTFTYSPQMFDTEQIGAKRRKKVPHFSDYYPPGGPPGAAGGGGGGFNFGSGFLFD

Experiment [1] addresses T2, GST-Nv-NF-kB (Cys allele) (Nematostella vectensis, UniProt E5G601 2-411).
T2 sequence: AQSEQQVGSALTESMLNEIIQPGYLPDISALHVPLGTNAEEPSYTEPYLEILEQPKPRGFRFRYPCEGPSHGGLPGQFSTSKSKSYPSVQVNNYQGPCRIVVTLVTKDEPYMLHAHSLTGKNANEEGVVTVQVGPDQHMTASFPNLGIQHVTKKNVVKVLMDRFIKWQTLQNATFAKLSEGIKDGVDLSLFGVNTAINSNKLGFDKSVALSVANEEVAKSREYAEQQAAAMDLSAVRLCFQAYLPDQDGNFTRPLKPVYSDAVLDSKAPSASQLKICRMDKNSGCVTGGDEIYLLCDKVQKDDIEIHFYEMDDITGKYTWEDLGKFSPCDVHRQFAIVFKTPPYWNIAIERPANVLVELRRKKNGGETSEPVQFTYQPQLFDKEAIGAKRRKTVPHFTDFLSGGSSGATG

Experiment [2] has as its target T3, GST-Nv-NF-kB (Ser allele) (Nematostella vectensis, UniProt A7UNT2 2-411).
T3 sequence: T2 sequence with Q21R, C66S, S207N, E215Q, V217A, E225K, A268E, D399E

The target of another experiment is T4, GST-Co-NF-kB (Capsaspora owczarzaki, UniProt F1ARL5 200-546).
T4 sequence: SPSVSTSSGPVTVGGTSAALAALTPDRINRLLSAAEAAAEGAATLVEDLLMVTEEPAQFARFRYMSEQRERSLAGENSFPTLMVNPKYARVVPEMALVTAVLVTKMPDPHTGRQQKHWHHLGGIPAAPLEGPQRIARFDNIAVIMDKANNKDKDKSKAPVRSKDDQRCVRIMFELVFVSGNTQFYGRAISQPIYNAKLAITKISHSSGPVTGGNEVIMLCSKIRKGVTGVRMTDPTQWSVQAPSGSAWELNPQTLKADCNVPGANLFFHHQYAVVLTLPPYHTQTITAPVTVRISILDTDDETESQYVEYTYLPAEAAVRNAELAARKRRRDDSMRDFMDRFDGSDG

In another experiment the target is T5, GST-Dm-Relish (Drosophila melanogaster, UniProt Q94527 99-473).
T5 sequence: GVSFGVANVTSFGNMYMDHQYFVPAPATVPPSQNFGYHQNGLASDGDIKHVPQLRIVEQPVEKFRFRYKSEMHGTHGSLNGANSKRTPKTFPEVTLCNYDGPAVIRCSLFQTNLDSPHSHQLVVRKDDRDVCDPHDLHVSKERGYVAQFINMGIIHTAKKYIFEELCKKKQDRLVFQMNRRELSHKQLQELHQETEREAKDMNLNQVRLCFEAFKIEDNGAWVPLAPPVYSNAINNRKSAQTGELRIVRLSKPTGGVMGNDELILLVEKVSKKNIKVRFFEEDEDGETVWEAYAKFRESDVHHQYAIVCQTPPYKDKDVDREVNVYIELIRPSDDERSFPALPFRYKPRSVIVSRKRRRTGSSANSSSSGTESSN

The next experiment has as its target T6, GST-Aq-NF-kB (Amphimedon queenslandica, UniProt A9Y5G7 2-389).
T6 sequence: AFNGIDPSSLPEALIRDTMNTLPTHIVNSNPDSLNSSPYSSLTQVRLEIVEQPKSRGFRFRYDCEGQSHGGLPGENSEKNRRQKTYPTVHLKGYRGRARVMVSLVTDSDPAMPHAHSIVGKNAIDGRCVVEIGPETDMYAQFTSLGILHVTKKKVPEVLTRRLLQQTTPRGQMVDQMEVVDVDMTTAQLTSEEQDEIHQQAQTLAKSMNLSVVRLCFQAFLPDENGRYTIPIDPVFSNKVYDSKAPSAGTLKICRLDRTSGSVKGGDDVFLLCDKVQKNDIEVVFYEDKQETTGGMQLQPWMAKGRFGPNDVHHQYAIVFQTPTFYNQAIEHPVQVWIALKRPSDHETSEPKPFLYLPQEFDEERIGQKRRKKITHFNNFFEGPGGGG

In the next experiment the target is GST-Hu-p50 (Homo sapiens, UniProt P19838 7-356).

Where a chain is given by its changes, count along the chain named.

Sequence of GST-Hu-p50 (P19838 7-356): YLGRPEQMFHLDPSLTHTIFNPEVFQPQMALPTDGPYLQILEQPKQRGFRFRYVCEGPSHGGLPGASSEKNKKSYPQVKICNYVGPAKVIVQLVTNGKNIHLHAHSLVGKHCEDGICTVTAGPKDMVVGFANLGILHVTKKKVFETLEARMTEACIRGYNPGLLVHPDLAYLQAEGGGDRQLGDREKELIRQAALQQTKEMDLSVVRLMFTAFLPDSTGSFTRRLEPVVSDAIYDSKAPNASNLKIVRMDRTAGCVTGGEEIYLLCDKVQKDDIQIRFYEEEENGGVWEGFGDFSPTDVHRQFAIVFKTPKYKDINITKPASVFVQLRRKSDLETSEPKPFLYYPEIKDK

Take “CCGATTAACATCAAGGGGTTCCCTGATGTTAATCGGGTCTTGATTCGCTTGACGCTGCTG”: the binding signal stood at 4.99 z-score with GST-Ap-NF-kB RHD; 3.32 z-score in experiment [1]; 2.15 z-score in experiment [2]; 2.13 z-score with GST-Co-NF-kB; 9.46 z-score with GST-Dm-Relish; 5.11 z-score with GST-Aq-NF-kB. This sequence also had a binding signal with GST-Hu-p50 of 3.25 z-score.

With “CCGATTAACATCAGGGGAAAGTATGATGTTAATCGGGTCTTGATTCGCTTGACGCTGCTG”, the binding signal with GST-Ap-NF-kB RHD turned out to be 6.56 z-score; in experiment [1] it was 7.79 z-score; in experiment [2] it was 9.37 z-score; in the experiment with GST-Co-NF-kB, 7.64 z-score; with GST-Dm-Relish it was 2.88 z-score; with GST-Aq-NF-kB it was 5.82 z-score. The same sequence showed a binding signal in the experiment with GST-Hu-p50 of 5.75 z-score.

As for “CCGATTAACATCAAATAACCCCCTGATGTTAATCGGGTCTTGATTCGCTTGACGCTGCTG”, the binding signal with GST-Ap-NF-kB RHD is 7.15 z-score; in experiment [1], 7.1 z-score; in experiment [2], 7.94 z-score; with GST-Co-NF-kB, 4.2 z-score; with GST-Dm-Relish, 8.44 z-score; with GST-Aq-NF-kB, 7.02 z-score. Also, the binding signal with GST-Hu-p50 worked out at 6.17 z-score.

For “CCGATTAACATCAGAAACCCCCCTGATGTTAATCGGGTCTTGATTCGCTTGACGCTGCTG”, the binding signal with GST-Ap-NF-kB RHD came out at 9.47 z-score; in experiment [1], 7.7 z-score; in experiment [2], 7.63 z-score; with GST-Co-NF-kB, 3.94 z-score; in the experiment with GST-Dm-Relish, 9.65 z-score; with GST-Aq-NF-kB, 7.6 z-score. The same sequence displayed a binding signal with GST-Hu-p50 of 6.97 z-score.

For the sequence “CCGATTAACATCAGGGGAAATTATGATGTTAATCGGGTCTTGATTCGCTTGACGCTGCTG”, the binding signal with GST-Ap-NF-kB RHD stood at 8.88 z-score; in experiment [1], 10.5 z-score; in experiment [2], 12.1 z-score; with GST-Co-NF-kB, 9.24 z-score; with GST-Dm-Relish it was 6.62 z-score; with GST-Aq-NF-kB, 7.99 z-score. The same sequence displayed a binding signal in the experiment with GST-Hu-p50 of 6.95 z-score.

In the case of “CCGATTAACATCAGGGAAACACATGATGTTAATCGGGTCTTGATTCGCTTGACGCTGCTG”, the binding signal was determined as 2.17 z-score with GST-Ap-NF-kB RHD; 2.95 z-score in experiment [1]; 3.46 z-score in experiment [2]; 3.05 z-score in the experiment with GST-Co-NF-kB; 6.06 z-score with GST-Dm-Relish; 3.52 z-score with GST-Aq-NF-kB. In the experiment with GST-Hu-p50, the binding signal amounted to 1.39 z-score.

Regarding “CCGATTAACATCAGGGGGAAAGATGATGTTAATCGGGTCTTGATTCGCTTGACGCTGCTG”, the binding signal with GST-Ap-NF-kB RHD worked out at 5.81 z-score; in experiment [1], 5.7 z-score; in experiment [2] it was 7.72 z-score; in the experiment with GST-Co-NF-kB, 8.03 z-score; with GST-Dm-Relish, 2.89 z-score; in the experiment with GST-Aq-NF-kB, 5.04 z-score. In the experiment with GST-Hu-p50, the binding signal was determined as 5.75 z-score.

Take “CCGATTAACATCACTAAATCCCCTGATGTTAATCGGGTCTTGATTCGCTTGACGCTGCTG”: the binding signal with GST-Ap-NF-kB RHD was determined as 6.91 z-score; in experiment [1], 7.06 z-score; in experiment [2], 9.63 z-score; with GST-Co-NF-kB, 3.45 z-score; in the experiment with GST-Dm-Relish, 6.49 z-score; in the experiment with GST-Aq-NF-kB, 5.34 z-score. Moreover, in the experiment with GST-Hu-p50, the binding signal worked out at 6.6 z-score.

“CCGATTAACATCAAGGTATTCCCTGATGTTAATCGGGTCTTGATTCGCTTGACGCTGCTG”: the binding signal with GST-Ap-NF-kB RHD was 4.4 z-score; in experiment [1], 3.82 z-score; in experiment [2] it was 3.75 z-score; in the experiment with GST-Co-NF-kB, 3.21 z-score; in the experiment with GST-Dm-Relish, 6.27 z-score; in the experiment with GST-Aq-NF-kB, 5.39 z-score. In addition, the binding signal in the experiment with GST-Hu-p50 stood at 2.26 z-score.

As to “CCGATTAACATCAATTTCCCAGGTGATGTTAATCGGGTCTTGATTCGCTTGACGCTGCTG”, the binding signal in the experiment with GST-Ap-NF-kB RHD was 2.16 z-score; in experiment [1], 2.4 z-score; in experiment [2], 3.53 z-score; with GST-Co-NF-kB, 3.41 z-score; with GST-Dm-Relish, 1.61 z-score; with GST-Aq-NF-kB, 2.15 z-score. The binding signal with GST-Hu-p50 came to 3.21 z-score.

As for “CCGATTAACATCAAGGGAGTTCCTGATGTTAATCGGGTCTTGATTCGCTTGACGCTGCTG”, the binding signal with GST-Ap-NF-kB RHD worked out at 4.53 z-score; in experiment [1] it was 4.56 z-score; in experiment [2], 2.92 z-score; with GST-Co-NF-kB, 1.22 z-score; in the experiment with GST-Dm-Relish, 5.02 z-score; in the experiment with GST-Aq-NF-kB, 5.71 z-score. The binding signal in the experiment with GST-Hu-p50 turned out to be 3.7 z-score.

As for “CCGATTAACATCAAGAAAACCCCTGATGTTAATCGGGTCTTGATTCGCTTGACGCTGCTG”, the binding signal came to 6.98 z-score with GST-Ap-NF-kB RHD; 7.2 z-score in experiment [1]; 6.87 z-score in experiment [2]; 2.44 z-score with GST-Co-NF-kB; 7.76 z-score in the experiment with GST-Dm-Relish; 6.52 z-score with GST-Aq-NF-kB. Further, the binding signal with GST-Hu-p50 came to 6.8 z-score.

The values above are taken from PMC5700166.
